In the library only some 2.8% were active in any assay of this set; here they are far more common.
Integrin act MD: qHTS for Activators of Integrin-Mediated Alleviation for Muscular Dystrophy. Potency, µM (doses to about 38.3 µM), for the others: at the top dose activation, actives largely listed as activators. 350,000 compounds, 0.064% hits. alpha7betagal myoblasts, beta-gal FDG fluorescence, 48 h;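 also: potency is read from the fitted curve at half-maximal effect; 100% = response of the positive control SU9516; nearly all actives have a fitted effect of over 60% in size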
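Alpha7betagal+/- myoblasts (passage 13) were plated 16-24 hr, then exposed to compounds (1:260 dilution of DMSO stock) for 48 hours at 37C. After MPER lysis, β-galactosidase reporter activity was read as FDG fluorescence (ex 480/em 540) after 30 minutes.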
CBFb-RUNX1 inh: qHTS Assay for Compounds Blocking the Interaction Between CBF-beta and RUNX1 for the Treatment of Acute Myeloid Leukemia; Runt-related transcription factor 1 (Homo sapiens) + Core-binding factor subunit beta …; AlphaScreen CBFb-His/RUNX1-biotin binding, biochemical; Potency, µM (titrated, usually from 59.8 µM), for inactives: at the highest dose activity, negative = inhibition, actives largely listed as inhibitors; 230,000 tested, under 10 active; AID 1477, 2009; also: % of control where 0% means no effect
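Room-temperature protein-protein interaction test with 30 nM each of His-tagged CBF-beta and biotinylated RUNX1, 15 min with compound, then 90 min with nickel plus streptavidin beads. Signal read in AlphaScreen mode.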
MBNL1 CUG block: qHTS Assay for Inhibitors of MBNL1-poly(CUG) RNA binding | Muscleblind-like protein 1 (Homo sapiens), Q9NR56 | TR-FRET MBNL1-His/biotin-(CUG)12 binding, 665/545 ratio | Potency, µM (titrated, usually from 57.5 µM), for inactives: at the top dose activity change, negative = inhibition, most hits filed as inhibitors | 280,000 compounds, 0.036% hits; active = well fitted inhibition curve with a large enough effect in the signal ratio, with a control signal flat, not every such curve was filed as active; inconclusive = small, poorly fitted or top-dose-only effect, or effect the other way, or a change in a side signal; inactive = no such curve, though single readings can be large or run the other way; the % refers to the signal ratio; also: potency is read from the fitted curve at half-maximal effect; % is scaled to controls: 0 for no effect and ±100 for the full control effect
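TR-FRET between His-tagged MBNL1 and biotin-(CUG)12 RNA, detected with Tb anti-His antibody (0.055 ng/ul) and streptavidin-XL665 (5 nM), 60 min at room temperature. Compounds titrated 92 nM to 58 uM; 665/545 nm ratio normalized to buffer and complex controls.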
PTHR1 agonist: qHTS for PTHR1 Agonists: Primary Screen; HEK293 GP2 PTHR1 cells, GloSensor cAMP luminescence, 1 h; 410,000 compounds, 0.075% hits; Potency, µM (doses to about 115 µM), for inactives: at the top dose activation, most hits filed as activators; also: potency is read from the fitted curve at half-maximal effect; nearly all actives have a fitted effect of over 55% in size
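HEK-293-derived GP2 cells expressing PTHR1 and a GloSensor cAMP reporter, 3,000/well, plated overnight, given luciferin plus IBMX (each 0.5 mM as added) for 1 h at 37 °C, then compound for 1 h at 37 °C. Luminescence was read after 15 min at room temperature.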
D3 ag: qHTS of D3 Dopamine Receptor Agonist: qHTS. max activation, %. 410,000 compounds, 0.58% hits. D(3) dopamine receptor (Homo sapiens), P35462. AID 652048, 2013. D3R DiscoveRx beta-arrestin cells, luminescence, 90 min; in the data active = max activation above about 30%; also: 0% is about no effect
Target sequence (P35462 whole entry, looked up): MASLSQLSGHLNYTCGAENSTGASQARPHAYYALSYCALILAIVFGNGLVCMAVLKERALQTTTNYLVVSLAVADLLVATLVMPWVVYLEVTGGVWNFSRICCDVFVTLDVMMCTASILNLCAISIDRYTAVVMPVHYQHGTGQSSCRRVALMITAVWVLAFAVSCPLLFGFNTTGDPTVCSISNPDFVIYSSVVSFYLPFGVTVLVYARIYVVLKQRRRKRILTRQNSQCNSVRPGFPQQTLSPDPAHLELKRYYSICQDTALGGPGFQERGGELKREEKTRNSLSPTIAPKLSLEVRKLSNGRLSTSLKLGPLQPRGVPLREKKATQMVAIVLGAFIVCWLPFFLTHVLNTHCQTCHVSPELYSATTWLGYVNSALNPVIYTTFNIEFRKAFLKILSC
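Cells at 1500/well, incubated overnight, then treated with pinned compounds (dopamine as control) for 90 min at 37 degrees C. DiscoveRx reagent added for 30 - 60 minutes at room temperature; luminescence read.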
DRD3 antagonist: qHTS of D3 Dopamine Receptor Antagonist: qHTS; D3R cells, DiscoveRx beta-arrestin luminescence, antagonist mode; hits give low values; max response, negative = inhibition, %; 360,000 compounds, 2.5% hits; in the data active = max response below about -50%; inconclusive = no clear call, values can overlap the other calls; also: % is scaled to controls: 0 for no effect and ±100 for the full control effect
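Cells plated overnight at 1500 cells/well, then exposed to library compounds with dopamine controls for 90 minutes at 37 degrees C. DiscoveRx reagent added for 30–60 minutes at room temperature; luminescence read, quantitative HTS format.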
Starred values were filed as active, the others as inactive; i = inactive; u = inconclusive; x = not tested or not shown; [ ] = dose if it differs, or a comment. Unless noted, calls follow the shape of the dose curve; as a rule, active = well fitted curve in the direction sought with a large enough effect; inconclusive = small, poorly fitted or top-dose-only effect, or another doubt; inactive = no such curve, though single readings can be large; an effect the other way counts as inactive or inconclusive.

SMILES	Integrin act MD	CBFb-RUNX1 inh	MBNL1 CUG block	PTHR1 agonist	D3 ag	DRD3 antagonist
Cn1c(N)c(C(=O)Nc2c(Cl)cccc2Cl)sc1=S	26%	-7%	10%	i	0	-6
Cc1ccc(CN2CCC(C)(Oc3cccc(Cl)c3)C2)cc1 (stereo not drawn)	x	x	x	u	-22	-103*
Cc1cc(NC(=O)CCN2CCC(C)CC2)ccc1Br	-10%	x	8%	i	-4	-106*
c1ccc(-c2ccccc2OCCOCCN2CCCCC2)cc1	-58%	2%	-4%	i	-28	u
CCCOc1ccc(C(=O)OCC(=O)c2c(N)n(C)c(=O)n(C)c2=O)cc1OCC	11%	-29%	u	i	1	2
COc1cccc2c1cc1c(=O)n(CC(=O)N3CCN(c4cccc(C)c4C)CC3)nc(C)n12	21%	x	x	i	71*	1
Cc1ccc(CN(C)C(=O)c2ccccc2NC(=O)c2ccccc2)o1	13%	x	x	17%	1	11
C/C(=N\O)c1cc(Cl)cc(Cl)c1O	-26%	15%	-15%	i	-3	-14
COc1ccccc1NS(=O)(=O)c1cccc(C(=O)NCC(c2ccco2)N2CCCCC2)c1 (stereo not drawn)	9%	x	x	-63%	-31	-16
COc1ccc(CN2C(=O)C(Cc3ccccc3)Nc3ncnc(N4CCN(c5ccccc5)CC4)c32)cc1 (stereo not drawn)	-10%	x	x	i	-47	-111*
COc1cccc(CN2CCN(C3CCN(c4ccccc4C)CC3)CC2CCO)c1 (stereo not drawn)	-7%	-4%	-11%	-14%	-5	-60*
O=C(OCC(=O)N1CCCCC1)c1cc(NS(=O)(=O)c2ccc(Cl)c([N+](=O)[O-])c2)ccc1O	-27%	-8%	-19%	-15%	-8	-50*
Cc1cc(C)c2nc(-c3ccncc3)cc(C(=O)N3CCN(Cc4ccccc4Cl)CC3)c2c1	-42%	x	9%	i	43*	54
CSCCC(C(=O)Nc1c(C)cccc1C)n1c(-c2cc(C)cs2)nc2ccccc21 (stereo not drawn)	x	x	x	8%	-21	-66*
CC(C)N(CCO)C(=O)CCc1nnc(CCCc2ccccc2)o1	13µM*	-4%	-7%	i	-9	-11
COCC1CCN(Cc2cn(-c3ccccc3F)nc2-c2cc(C)sc2C)CC1	2%	4%	-5%	i	-30	-84*
Cc1ccc(OCCCC(=O)Nc2ccc3c(c2)OCO3)cc1	-12%	0%	-5%	i	7	-52*
Cn1c(=N)n(CC(=O)O)c2ccccc21	15%	1%	-18%	3%[57.5 µM]	-4	-62*
OC(CC#CCN1CCCC1)(c1ccccc1)c1ccccc1	-25%	6%	-16%	-40%	-23	-4
Cc1cccc(/C=C/C(=O)c2cc(Br)ccc(=O)c2O)c1	-45%	u	10%	-14%[57.5 µM]	-7	-59*
CCOC(=O)N1CCN(C(=O)CN(Cc2ccc(Cl)cc2)S(C)(=O)=O)CC1	-3%	-1%	-1%	-26%	-2	6
CC1(C(=O)NC2CCCCC2)CCC(=O)N1C1CCN(Cc2ccccc2)CC1 (stereo not drawn)	x	x	x	-4%	6	8
CC(=O)c1c(C)[nH]c(C(=O)OCC(=O)C(C)(C)C)c1C	-1%	2%	0%	i	1	3
OC[C@@H]1CN(Cc2ccc(-c3ccccc3)cc2)C[C@H](n2cnc3c(NCc4ccco4)ncnc32)O1	x	x	x	-54%	8	129
Cc1ccc(S(=O)(=O)N2CCOCC2)cc1NC(=O)CNCc1cccnc1	-11%	1%	-9%	i	80*	21
SMILES	Integrin act MD	CBFb-RUNX1 inh	MBNL1 CUG block	PTHR1 agonist	D3 ag	DRD3 antagonist
COc1ccc(-c2cnc3c(NC(C)=O)cc(-c4ccc(C(=O)NC5CC5)cc4)cn23)cc1OC	x	x	x	i	36*	226
O=S(=O)(/N=C(/Nc1ccccc1)c1ccccc1O)c1ccccc1	0%	5%	-2%	101%	1	-13
CSc1nc(SCC(N)=O)c2c3c(sc2n1)CN(C)CC3	-23%	-6%	u	-21%[57.5 µM]	-12	-54*
COc1ccc(S(=O)(=O)Nc2ccc3c(c2)n(C)c(=O)n3C)cc1C	11%	x	-1%	-12%	-2	2
CCCN1C2CCCC1CC(NC(=S)NCCCOCC)C2 (stereo not drawn)	20%	0%	0%	i	-5	13
Cc1cccc(NC(=O)Cn2c(=O)n(CC3CCC(C(=O)NCCc4ccccc4)CC3)c(=O)c3ccccc32)c1 (stereo not drawn)	x	x	x	-63%	7	x
CN1CCN(Cc2nc3c(c(=O)n(C)c(=O)n3C)n2CCCc2ccccc2)CC1	-11%	-3%	4%	i	1	-52*
COc1ccccc1OCCCCN1CCC(C)CC1	-49%	x	-6%	i	-46	u
C=CS(=O)(=O)c1c2cc(OC)ccc2nc2ccc(OC)cc12	-55%	x	x	-38%	-23	-83*
Cc1noc(C)c1S(=O)(=O)N1CCCC(C(=O)N2CCC(C)CC2)C1 (stereo not drawn)	-1%	3%	-2%	i	3	5
Cc1onc(-c2c(F)cccc2Cl)c1C(=O)N[C@@H]1C(=O)N2[C@@H]1SC(C)(C)[C@@H]2C(=O)O	x	x	x	x	-9	x
Cn1c(=O)c2c(ncn2CC(=O)Nc2nc(-c3ccccc3Cl)cs2)n(C)c1=O	12%	-8%	12%	11%[57.5 µM]	32*	16
Cc1ccc(CNC(=O)Cc2c(C)c3c(cc(C)c4c(C)coc43)oc2=O)cc1	x	x	x	16µM*	-7	x
CCN1c2ccccc2-c2nc(SCC(=O)Nc3c(C)cc(C)cc3C)ncc2S1(=O)=O	x	x	x	i	6	x
CCOC(=O)c1c(N)c2cc([N+](=O)[O-])ccc2n1C	-25%	-4%	x	i	-2	-26
O=C(Nc1ccccc1Cl)C(Cl)C(=O)c1ccccc1 (stereo not drawn)	3%	-3%	-11%	u	-13	-25

Source: PubChem BioAssay
